According to PubChem BioAssay (NCATS):
Values without a mark were called inactive. Records with an inconclusive call do not appear. Activity calls are given as the source filed them. Unless noted, calls come from the whole dose curve; as a rule, active = well fitted curve in the direction sought with a large enough effect; inconclusive = small, poorly fitted or top-dose-only effect, or another doubt; inactive = no such curve, though single readings can be large; an effect the other way counts as inactive or inconclusive.

Assays:
GB4 = test: qHTS profiling for inhibitors of Plasmodium falciparum proliferation (AID 504749); note: nearly all actives have a fitted effect of over 60% in size; note: potency is the fitted concentration of half-maximal effect; conditions: P. falciparum in erythrocytes, SYBR Green DNA, 72 h; series mostly up to 28.7 µM
In short: (§1)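 Readout was DNA-dye fluorescence from lysed cultures, ex 485/em 535 nm. Parasitized red cells had grown 72 h with compound; data scaled between 0.29 uM artemisinin and DMSO wells and corrected using vehicle-only plates.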

HB3 = test: as above; conditions: P. falciparum in erythrocytes, SYBR Green DNA, 72 h; series mostly up to 28.7 µM
In short: as §1

JCK = test: as above; conditions: P. falciparum in erythrocytes, SYBR Green DNA, 72 h; series mostly up to 28.7 µM
In short: as §1

PAD = test: as above; conditions: P. falciparum in erythrocytes, SYBR Green DNA, 72 h; series mostly up to 28.7 µM
In short: as §1

PC49 = test: as above; conditions: P. falciparum in erythrocytes, SYBR Green DNA, 72 h; series mostly up to 28.7 µM
In short: as §1

TAB113 = test: as above; conditions: P. falciparum in erythrocytes, SYBR Green DNA, 72 h; series mostly up to 28.7 µM
In short: as §1

W2 = test: as above; conditions: P. falciparum in erythrocytes, SYBR Green DNA, 72 h; series mostly up to 28.7 µM
In short: as §1

[1] = molecular target: Glucocorticoid receptor (Homo sapiens) (UniProt P04150); test: GR-GFP Redistribution (AID 450;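 active = compounds whose dose series gives a full or clear partial fitted curve of increased nuclear translocation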; note: potency is the fitted concentration of half-maximal effect)
[2] = molecular target: Glucocorticoid receptor (Homo sapiens) (UniProt P04150); test: GR-EFC Redistribution (AID 451; calls by dose curve; note: potency is the fitted concentration of half-maximal effect); conditions: CHO-K1 GR-EFC translocation, beta-gal luminescence, 2 h
In short: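 CHO-K1 cells expressing nuclear EA and GR-ED fragments of b-gal; compounds titrated up to 46 uM final, 2 h at 37 C. GR nuclear translocation read as complemented b-gal luminescence after 1 h RT detection.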

[3] = molecular target: Mitogen-activated protein kinase 10 (Mus musculus) (UniProt Q61831); test: JNK3 AlphaScreen Assay (AID 530; active = well fitted curve in either direction with a large enough effect, not every such curve was filed as active;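 note: kinase came from lysate of stimulated human HepG2 cells; signal reports phosphorylation of biotinylated GST-cJun 1-79 at Ser73 with 10 µM ATP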)
In short: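 qHTS format: compounds tested as titrations against IL-1beta/TNF-alpha-activated HepG2 lysate JNK3 with biotin-GST-cJun substrate and 10 uM ATP at room temperature. Loss of anti-phospho-cJun AlphaScreen signal indicates inhibition.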

[4] = molecular target: 3',5'-cyclic-AMP phosphodiesterase 4B (Homo sapiens) (UniProt Q07343); test: qHTS Assay for Inhibitors of PDE-IV (AID 607; active = well fitted activation curve with a large enough effect in the main read-out, with a control signal flat, not every such curve was filed as active)
In short: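 The readout is membrane depolarisation from a cAMP-sensing CNG channel, detected with a potential dye at ex 535/em 590. Cells were HEK293-derived (endogenous PDE-IV) at 1000 cells/well, titrated up to 22.9 uM final.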

[5] = molecular target: Cytochrome P450 2C9 (Homo sapiens) (UniProt P11712); test: qHTS Assay for Inhibitors and Substrates of Cytochrome P450 2C9 (AID 883); note: nearly all actives have a fitted effect of over 60% in size
In short: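 10nM CYP2C9 + 100uM Luciferin-H (=KM), 25mM KPO4; cpd 10 min 37C; NADPH regen, 60 min 37C; stop/detect with P450 Glo-Buffer 20 min; luminescence. Norm. to 57uM sulphaphenazole as full inhibition.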

[6] = molecular target: Cytochrome P450 2C19 (Homo sapiens) (UniProt P33261); test: qHTS Assay for Inhibitors and Substrates of Cytochrome P450 2C19 (AID 899); note: nearly all actives have a fitted effect of over 60% in size
In short: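 Luminescent read-out of luciferin formed from Luciferin-H EGE (10uM, equal to KM). Enzyme 5nM in 50mM KPO4; compound added, 10 min at 37C, then NADPH regenerating system for 60 min at 37C. Full inhibition defined by 57uM ketoconazole.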

[7] = qHTS Assay for Identification of Small Molecule Agonists for Hypoxia Response Element Signaling Pathway (AID 914; active = well fitted activation curve with a large enough effect in the signal ratio, with a control signal flat, not every such curve was filed as active; the % refers to the signal ratio; note: potency is the fitted concentration of half-maximal effect); conditions: ME-180 (cervical carcinoma) HRE-bla reporter, beta-lactamase ratio, CoCl2, 17 h; activation: active compounds read high
In short: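 In Opti-MEM containing 0.5% dialyzed FBS and 10 mM HEPES, ME-180 HRE-bla cells received a compound titration and EC50 CoCl2. They were incubated 17 hours, then CCF4-loaded 2.5 hours at room temperature before ratio reading.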

Chain of Glucocorticoid receptor (Homo sapiens) (P04150 whole entry, looked up, the tested form may be a part): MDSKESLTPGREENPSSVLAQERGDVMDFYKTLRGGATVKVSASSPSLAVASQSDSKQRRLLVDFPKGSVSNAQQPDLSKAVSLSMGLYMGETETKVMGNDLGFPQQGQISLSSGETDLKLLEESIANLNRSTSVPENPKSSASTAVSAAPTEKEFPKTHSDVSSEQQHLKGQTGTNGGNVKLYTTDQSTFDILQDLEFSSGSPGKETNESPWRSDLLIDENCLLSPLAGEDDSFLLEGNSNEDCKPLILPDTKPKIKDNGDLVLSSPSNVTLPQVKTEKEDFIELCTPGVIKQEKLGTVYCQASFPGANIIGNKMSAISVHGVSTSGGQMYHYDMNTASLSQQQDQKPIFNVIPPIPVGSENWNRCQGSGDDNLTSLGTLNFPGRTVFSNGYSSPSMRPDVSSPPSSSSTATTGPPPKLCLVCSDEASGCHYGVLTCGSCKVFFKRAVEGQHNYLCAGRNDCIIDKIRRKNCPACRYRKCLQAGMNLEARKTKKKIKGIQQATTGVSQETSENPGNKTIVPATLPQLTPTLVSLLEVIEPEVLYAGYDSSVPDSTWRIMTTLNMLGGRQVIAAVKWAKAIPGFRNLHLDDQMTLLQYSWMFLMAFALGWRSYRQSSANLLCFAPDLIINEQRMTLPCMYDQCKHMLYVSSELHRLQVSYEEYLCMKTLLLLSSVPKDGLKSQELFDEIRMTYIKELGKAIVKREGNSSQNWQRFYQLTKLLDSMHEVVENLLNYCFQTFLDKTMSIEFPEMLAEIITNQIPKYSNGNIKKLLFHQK
Chain of Cytochrome P450 2C9 (Homo sapiens) (P11712 whole entry, looked up): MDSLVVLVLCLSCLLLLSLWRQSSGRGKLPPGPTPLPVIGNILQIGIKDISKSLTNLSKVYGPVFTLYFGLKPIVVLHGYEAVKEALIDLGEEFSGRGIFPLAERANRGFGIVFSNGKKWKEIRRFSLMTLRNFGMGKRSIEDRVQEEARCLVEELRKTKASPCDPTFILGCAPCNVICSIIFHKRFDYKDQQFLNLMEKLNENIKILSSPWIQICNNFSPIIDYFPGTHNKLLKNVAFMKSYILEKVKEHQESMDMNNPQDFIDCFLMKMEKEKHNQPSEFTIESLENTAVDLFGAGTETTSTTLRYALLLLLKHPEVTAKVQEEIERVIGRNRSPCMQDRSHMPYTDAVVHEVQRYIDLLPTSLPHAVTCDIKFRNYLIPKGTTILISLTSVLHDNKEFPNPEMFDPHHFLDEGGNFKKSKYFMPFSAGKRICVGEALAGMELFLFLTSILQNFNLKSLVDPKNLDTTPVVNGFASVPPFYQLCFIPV
Chain of Cytochrome P450 2C19 (Homo sapiens) (P33261 whole entry, looked up): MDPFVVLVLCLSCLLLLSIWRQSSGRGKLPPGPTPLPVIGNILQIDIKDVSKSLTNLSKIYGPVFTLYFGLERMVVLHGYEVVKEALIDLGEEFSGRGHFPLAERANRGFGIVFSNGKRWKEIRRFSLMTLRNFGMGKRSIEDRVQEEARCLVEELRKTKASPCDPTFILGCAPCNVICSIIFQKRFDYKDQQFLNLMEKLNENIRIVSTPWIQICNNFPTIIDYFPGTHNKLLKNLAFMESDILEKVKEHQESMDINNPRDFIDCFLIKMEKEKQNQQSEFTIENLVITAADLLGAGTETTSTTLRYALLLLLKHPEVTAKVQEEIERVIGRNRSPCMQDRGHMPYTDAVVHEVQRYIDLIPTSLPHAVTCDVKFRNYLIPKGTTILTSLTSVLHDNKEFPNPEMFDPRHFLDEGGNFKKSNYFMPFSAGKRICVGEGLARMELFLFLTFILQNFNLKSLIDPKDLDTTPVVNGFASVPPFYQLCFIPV
Chain of 3',5'-cyclic-AMP phosphodiesterase 4B (Homo sapiens) (Q07343 whole entry, looked up): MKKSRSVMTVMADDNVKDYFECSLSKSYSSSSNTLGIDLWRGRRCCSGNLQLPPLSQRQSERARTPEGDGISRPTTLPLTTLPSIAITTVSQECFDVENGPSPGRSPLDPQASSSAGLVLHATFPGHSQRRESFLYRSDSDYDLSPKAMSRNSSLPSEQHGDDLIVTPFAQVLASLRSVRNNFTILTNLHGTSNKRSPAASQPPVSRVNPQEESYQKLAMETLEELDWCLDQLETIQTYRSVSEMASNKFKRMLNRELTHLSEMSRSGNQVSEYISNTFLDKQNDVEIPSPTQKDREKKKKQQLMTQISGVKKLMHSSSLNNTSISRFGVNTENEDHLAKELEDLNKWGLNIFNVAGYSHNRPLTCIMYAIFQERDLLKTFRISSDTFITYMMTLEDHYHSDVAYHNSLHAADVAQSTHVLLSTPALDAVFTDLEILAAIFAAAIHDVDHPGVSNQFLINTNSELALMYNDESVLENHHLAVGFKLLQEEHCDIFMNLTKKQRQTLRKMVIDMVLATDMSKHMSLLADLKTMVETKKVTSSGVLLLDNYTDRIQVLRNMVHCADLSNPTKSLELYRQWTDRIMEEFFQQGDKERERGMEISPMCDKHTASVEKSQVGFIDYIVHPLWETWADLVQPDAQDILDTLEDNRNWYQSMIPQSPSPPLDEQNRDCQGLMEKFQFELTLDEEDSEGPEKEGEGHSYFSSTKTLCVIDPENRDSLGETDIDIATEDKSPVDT

For C[C@@](Cc1ccccc1)(NC(=O)CN)c1ccccc1, the Potency (GB4) was 8.49 µM (active), the Potency (HB3) was “inactive” and the Potency (JCK) was “inactive”. The Potency (PAD) was “inactive”, the Potency (PC49) was 3.55 µM (active) and the Potency (TAB113) was “inactive”. The Potency (W2) was 3.79 µM (active).

With CN1C[C@H](C(=O)N[C@]2(C)O[C@@]3(O)[C@H]4CCCN4C(=O)[C@@H](Cc4ccccc4)N3C2=O)C[C@H]2c3cccc4[nH]cc(c34)C[C@@H]21 the Potency [1] was over 46 µM, the Potency [2] was over 46 µM and the Potency [3] was “inactive”. The Potency [4] was “inactive”.

In the case of Cc1c(C(=O)O)c(O)cc2c1C(=O)c1c(O)c([C@@H]3O[C@H](CO)[C@@H](O)[C@H](O)[C@@H]3O)c(O)c(O)c1C2=O, the Potency [1] is reported as over 46 µM, the Potency [2] is reported as over 46 µM and the Potency [3] is reported as “inactive”. For the same molecule, the Potency [5] was “inactive” and the Potency [6] was “inactive”.

For COc1ccc(CNc2oc(COc3ccccc3Cl)nc2C#N)cc1, the Potency [1] was over 20.6 µM.

For CC1(C)Cc2c(C#N)c(NCc3ccco3)nc(-c3ccco3)c2CO1, the Potency [1] was over 20.6 µM and the Potency [7] was 2 µM (active).
